Assay results as given in PubChem BioAssay.

experiment: small-molecule microarray binders of probe aNog, primary screen, biochemical, biotinylated probe, 635/667 nm fluorescence (AID 1115); conditions: higher = more signal;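 note: probe is biotinylated aNog protein used at 0.15 µg/mL for 1 h at 4 C; z-score combines 667 nm fluorescence of each spot with its signal to noise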

Question: Which composite z-score does the source give for COc1ccc(NN2C(C(O)c3ccc(OC)c(OCc4ccccc4)c3)C=CC3C(=O)N(C4CCCCC4)C(=O)C32)cc1 (stereo unspecified) here?
Answer: Its composite z-score is 0.751.

Question: For C=CCC(OC(C)=O)[C@@H]1[C@@H](N(Cc2cccc3ccccc23)C(=O)c2cccc3ccccc23)c2cc(OCCCO)ccc2N1C(=O)c1ccc2ccccc2n1 (stereo partly specified), which composite z-score is on record?
Answer: The composite z-score was 0.151.

Question: With CC(C)CNC(=O)[C@@]1(c2ccc([N+](=O)[O-])cc2)CC(=O)N(CC23CC4CC(CC(C4)C2)C3)[C@@H]1c1ccc(CO)cc1I as the compound, how does the composite z-score read?
Answer: Its composite z-score is -0.289.

Question: With Cc1ccc(S[C@]2(C(=O)NCC(C)C)CC(=O)N(Cc3ccccc3Cl)[C@@H]2c2ccc(CO)cc2)cc1 as the compound, how does the composite z-score read?
Answer: Its composite z-score is -0.618.

Question: For [N-]=[N+]=NCc1ccccc1C[C@]1(C(=O)O)N=C(c2ccc(OCCCO)cc2)O[C@H]1c1ccccc1, which composite z-score is on record?
Answer: Its composite z-score is 1.29.

Question: For Cc1ccccc1C(O)C1C=CC2C(=O)N(C)C(=O)C2N1Nc1ccccc1 (stereo unspecified), which composite z-score is on record?
Answer: The composite z-score was 1.07.

Question: Which composite z-score does the source give for O=C1O[C@H](c2ccccc2)[C@H](c2ccccc2)N2[C@H]1[C@@H](C(=O)N1CCN(c3ncccn3)CC1)[C@]1(C(=O)Nc3ccccc31)[C@H]2c1ccc(OCCO)cc1 here?
Answer: Its composite z-score is -0.0464.

Question: For CCCCCN1CC=CC23O[C@@H]4/C=C\CCC(C)OC(=O)C4[C@H]2C(=O)N(CCCCCO)[C@@H]3C1=O (stereo partly specified), which composite z-score is on record?
Answer: Its composite z-score is -0.24.

Question: With CC(C)Cc1ccc(CN2CC[C@@H](NS(=O)(=O)c3ccccc3)C2)cc1 as the compound, how does the composite z-score read?
Answer: The composite z-score was -0.438.

Question: With C=CCC(OC(C)=O)[C@@H]1[C@@H](N(Cc2cccc3ccccc23)C(=O)c2ccc(C)cc2)c2cc(OCCCO)ccc2N1C(=O)Cc1ccc(OC)cc1 (stereo partly specified) as the compound, how does the composite z-score read?
Answer: The composite z-score was -0.198.

Question: With CN1C(=O)C2C=CC(C(O)c3ccccn3)N(Nc3ccccc3)C2C1=O (stereo unspecified) as the compound, how does the composite z-score read?
Answer: Its composite z-score is 0.266.
